IDE cell inh – human IDE inhibitors in live cells, primary screen, fluorescence polarization, HEK cells, FAbetaB substrate; Insulin-degrading enzyme (Homo sapiens), P14735; FAbetaB cleavage; inhibition, % at 5.59 µM; 320,000 tested, 0.41% active; AID 434962, 2010;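 active = percent inhibition above the average of all tested compounds plus 3 SD, set per screening campaign, cut at about 16% in these data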;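 also: IDE supplied by intact live HEK cells; FP after avidin binding of uncleaved biotin substrate so inhibition keeps polarization high; 0% = DMSO wells and 100% = 60 µM reference IDE inhibitor Ii1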
CHT allo act – CHT positive allosteric modulators, primary screen, cell-based, membrane potential dye, choline EC20 | B-score at 10 µM | 310,000 tested, 0.49% active | CHT-expressing cells; active compounds read high; LV-AA mutant CHT in HEK293 cells;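 active = initial fluorescence not abnormally high and integrated response B-score, plate-corrected, over 3 SD above library mean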
TMEM16A act – TMEM16A chloride channel activators or potentiators, primary screen, cell-based, HTS; Anoctamin-1 (Mus musculus), Q8BHY3; HEK293 TMEM16A/YFP-H148Q/I152L, iodide quench fluorescence; active compounds read low; B-score at 10 µM; 340,000 tested, 0.3% active;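 active = fluorescence-ratio B-score plate-corrected deviation score at least 3 library SD below zero, with starting fluorescence score within 5 deviations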;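 also: channel opened by trigger with iodide after compound preincubation; score built on the fluorescence ratio of max minus min over baseline; more negative score means more quench and so TMEM16A activation or potentiation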
Target sequence (Q8BHY3 whole entry, looked up): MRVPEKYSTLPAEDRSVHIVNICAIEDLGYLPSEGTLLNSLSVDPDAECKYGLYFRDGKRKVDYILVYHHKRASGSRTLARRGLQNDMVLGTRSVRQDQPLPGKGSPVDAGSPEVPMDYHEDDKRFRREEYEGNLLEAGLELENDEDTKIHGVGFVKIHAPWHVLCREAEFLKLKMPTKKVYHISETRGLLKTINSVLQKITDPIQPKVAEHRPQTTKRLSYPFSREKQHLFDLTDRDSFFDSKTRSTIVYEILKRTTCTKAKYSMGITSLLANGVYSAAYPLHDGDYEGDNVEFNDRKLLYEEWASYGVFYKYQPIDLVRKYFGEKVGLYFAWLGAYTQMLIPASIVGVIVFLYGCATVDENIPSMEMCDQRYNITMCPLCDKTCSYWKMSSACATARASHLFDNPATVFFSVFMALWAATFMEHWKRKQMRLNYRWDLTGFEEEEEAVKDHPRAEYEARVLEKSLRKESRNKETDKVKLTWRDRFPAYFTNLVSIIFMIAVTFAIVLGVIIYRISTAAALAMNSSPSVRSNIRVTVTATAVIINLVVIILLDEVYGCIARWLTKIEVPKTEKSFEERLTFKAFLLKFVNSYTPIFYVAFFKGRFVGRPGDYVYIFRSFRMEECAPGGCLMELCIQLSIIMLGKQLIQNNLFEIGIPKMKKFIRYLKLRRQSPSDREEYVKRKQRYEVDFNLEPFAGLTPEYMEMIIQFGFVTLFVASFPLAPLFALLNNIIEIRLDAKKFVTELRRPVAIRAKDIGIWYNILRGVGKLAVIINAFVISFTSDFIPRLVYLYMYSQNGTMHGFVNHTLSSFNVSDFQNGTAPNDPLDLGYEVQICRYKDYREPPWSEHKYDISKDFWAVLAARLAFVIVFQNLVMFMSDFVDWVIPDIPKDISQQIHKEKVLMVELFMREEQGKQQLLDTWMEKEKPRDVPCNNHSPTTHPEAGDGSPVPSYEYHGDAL
TMEM16A inh – TMEM16A chloride channel inhibitors, primary screen, cell-based, HTS; AID 588511, 2011; Anoctamin-1 (Mus musculus), Q8BHY3; 310,000 tested, 1.2% active; HEK293 TMEM16A/YFP iodide influx fluorescence, ionomycin; normalized B-score (activity score, 25-100; higher = stronger inhibition) at 10 µM;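 active = ratio plate-corrected score three or more library SD toward inhibition, starting fluorescence score within five deviations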;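 also: score derived from kinetic fluorescence span divided by baseline fluorescence per well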
CHT block – inhibitors of human choline transporter CHT; High affinity choline transporter 1 (Homo sapiens), Q9GZV3; CHT-expressing cells, membrane potential dye, choline response; active compounds read low; B-score at 10 µM; 310,000 tested, 0.86% active; AID 488975, 2010;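 active = B-score over 3 SD under the library average, and starting fluorescence ratio not unusually high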;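 also: choline stimulus applied at its EC90 after an EC20 pre-addition; B-score computed on integrated fluorescence ratio after choline addition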
IDE act – human IDE activators in live cells, primary screen, fluorescence polarization, HEK cells, FAbeta-B substrate; 340,000 tested, 0.073% active; activation, % at 5.96 µM; Insulin-degrading enzyme (Homo sapiens), P14735; FAbeta-B cleavage; 0% vehicle, 100% cell-free pure enzyme wells;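 active = activation above the mean of all tested compounds plus 3 SD, set per screening campaign, cut at about 17% in these data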
Active calls of the source: *; i = inactive; · = no result shown. An excerpt weighted towards active compounds, which were near 2.7% of everything screened.

SMILES | IDE cell inh | CHT allo act | TMEM16A act | TMEM16A inh | CHT block | IDE act
Cc1ccc(-c2cc(C(=O)N/N=C/c3c[nH]c4ccccc34)[nH]n2)cc1 | · | · | -5.4* | · | · | 0
Cc1ccc(OCC(=O)N(Cc2cccc(Cl)c2)C2CCS(=O)(=O)C2)cc1C (configuration not stated) | 4 | i | -40* | i | i | 5
CC(C)NCC(O)Cn1c2c(c3ccccc31)CCc1c-2cnn1-c1ccccc1 (configuration not stated) | -4 | i | i | i | -6.5* | 12
COc1ccc(NC(=O)CC2C(=O)N(CCc3ccccc3)C(=S)N2Cc2cccnc2)cc1 (configuration not stated) | -4 | i | i | 25* | i | 2
O=C(N/N=C/c1ccc(-c2ccc(S(=O)(=O)Nc3ncccn3)cc2)o1)c1cc2ccccc2cc1O | -1 | i | i | 100* | i | 5
O=C(COC(=O)c1ccc(O)cc1)Nc1ccccc1 | 2 | i | i | i | i | 2
CCCCCCCNC(=O)C1(CC2CC(c3cccc(Br)c3)=NO2)CCNCC1 (configuration not stated) | -3 | i | i | i | i | 19*
O=C(NCCCSc1ccccc1)c1cc(Cl)ccc1O | · | i | i | 100* | i | -3
Cc1cccc2c(C(=O)N3CCN(C(=O)c4ccco4)CC3)cc(-c3cccc(Br)c3)nc12 | -1 | i | i | 100* | i | 2
Cn1nnc2cc(C(=O)NC3CC3)ccc21 | 4 | i | -29* | i | i | 5
CC(=O)/C(C#N)=C1\NC(=O)C(Cc2ccc(C)c(C)c2)S1 (configuration not stated) | 2 | i | i | 25* | i | -2
COCCn1c(-c2ccc(OC(F)(F)C(F)C(F)(F)F)cc2)nc2c1c(=O)[nH]c(=O)n2CC(C)C (configuration not stated) | 4 | i | i | 100* | i | 2
O=[N+]([O-])c1cccc(/C=N/Nc2ccccn2)c1 | 0 | i | i | i | i | 3
COc1ccccc1N1CCN(C2CCCN(S(=O)(=O)c3ccccc3)C2)CC1 (configuration not stated) | -2 | i | i | i | i | 1
COc1ccc(C2C=C(c3ccc(Br)s3)Nc3ncnn32)cc1OC (configuration not stated) | 39* | i | · | i | i | ·
Cc1nn(-c2ccccc2)c2c1C(c1ccc([N+](=O)[O-])cc1)N1C(=N2)C(=O)Nc2ccccc21 (configuration not stated) | -1 | i | i | i | i | 3
CCOc1ccc(CNC(=O)Cn2ccc3cc(S(=O)(=O)N4CCCC4)ccc32)cc1 | 0 | i | i | i | i | 4
COc1cc(/C=C2\SC(=Nc3ccccc3)N(Cc3ccco3)C2=O)ccc1OC(C)C(=O)O (configuration not stated) | 3 | i | i | i | i | 6
O=C(CNS(=O)(=O)c1ccccc1)OCC(=O)c1c[nH]c2ccccc12 | 1 | · | i | · | · | 2
CCOC(=O)c1sc2nc(CSc3ccccc3)nc(N3CCC(C(N)=O)CC3)c2c1C | 0 | i | -5.8* | i | i | -2
Cc1cc(NS(=O)(=O)c2ccc(NC(=S)NC(=O)c3ccc(Cl)cc3Cl)cc2)no1 | 0 | i | i | i | i | -6
CCn1cc(C(=O)NCCCN(CC(C)C)CC(C)C)c(=O)c2cc(S(=O)(=O)N(C)C3CCCCC3)ccc21 | -1 | i | -13* | i | i | 2
CCC(C)(C)c1ccc(OCCCC[n+]2cccc(C)c2C)c(C(C)(C)CC)c1 | -7 | i | i | 100* | i | 7
Cc1ccc(OCCCC(=O)Nc2ccc(S(N)(=O)=O)cc2)cc1 | 2 | i | -5.3* | i | i | 0
O=C(NN=Cc1c(O)ccc2ccccc12)c1ccncc1 | · | · | i | · | · | -69
SMILES | IDE cell inh | CHT allo act | TMEM16A act | TMEM16A inh | CHT block | IDE act
COc1ccc2ccccc2c1/C=N\NC(=O)c1cccnc1 | -4 | i | i | i | i | ·
CCn1cc(C(=O)NCCOC)c(=O)c2ccc(C)nc21 | 2 | i | i | i | i | 7
O=C(CCSc1nc(-c2ccco2)cc(C(F)(F)F)n1)NCc1ccccn1 | 3 | i | -15* | i | i | -1
COc1ccc(N2CCOCC2)c(NC(=O)c2ccc(Br)o2)c1 | 3 | i | i | i | i | 4
CC(=O)C(Cc1ccccc1)NC(=O)CN1c2cccc3cccc(c23)S1(=O)=O (configuration not stated) | 1 | · | -9.8* | · | · | 4
COc1cccc(CN(C)C(=O)CN2C(=O)NC(c3ccccc3)(c3ccccc3)C2=O)c1 | -2 | · | -48* | · | · | 4
COc1ccccc1NC(=S)NCCSc1ccc(Cl)cc1 | 2 | i | i | i | i | -5
CSC(=Nc1ccccc1)N=C(SCc1ccccc1)N(C)C | · | · | -13* | · | · | 1
CN(C)CCNC(=O)c1cc2c(s1)-c1ccccc1OC2 | 4 | i | i | i | i | 7
COc1ccc(NC(=O)CSc2nnc(N)s2)cc1S(=O)(=O)N1CCCCC1 | 4 | · | i | · | · | 1
O=C(Nc1nc2ccccc2[nH]1)C1CC1 | -3 | i | -5.8* | i | i | 7
N=c1c2c(-c3ccccc3)c(-c3ccccc3)n(Cc3ccco3)c2ncn1Cc1ccccc1 | 0 | i | i | 100* | i | 4
O=C(O)c1ccc(N2C(=O)CC(SC(=NCc3ccc4c(c3)OCO4)Nc3ccccc3)C2=O)cc1 (configuration not stated) | -5 | i | i | i | i | 2
CC(=O)O[C@H]1C[C@@H]2CC[C@@H]3[C@H](CC[C@@]4(C)[C@H]3C[C@H]([N+]3(C)CCCCC3)[C@@H]4OC(C)=O)[C@@]2(C)C[C@@H]1N1CCCCC1 | 1 | 6.5* | · | i | i | ·
CC(=O)Oc1ccc2c(c1)Oc1cc(OC(C)=O)ccc1C21OC(=O)c2ccccc21 | -18 | i | i | i | i | 42*
Cc1ccc(NC(=O)COc2ccccc2)cc1S(=O)(=O)N1CCCCCC1 | 3 | i | i | 25* | i | 4
Cc1ccc(NC(=O)CN(C)C(=O)CSc2nc3ccccc3c(=O)n2Cc2ccco2)cc1 | 6 | i | i | 100* | i | 3
CCOc1ccccc1NC(=S)NCCc1ccccc1 | -3 | i | -5.2* | i | i | 2
Cc1cccc(NC(=O)CN(C)S(=O)(=O)c2ccc(Br)cc2)n1 | 0 | i | i | i | i | 3
CCOC(=O)c1c(NC(=O)CSc2nnc(C)s2)sc2c1CCN(C)C2 | 4 | 7.6* | i | i | i | -9

Bioassay records: PubChem, several laboratories
